# In PubChem BioAssay (Tox21):
# Values joined by “and” are separate entries in the source; they are usually repeats but may differ in a detail not shown here. Identical values can stand only once. Records with an inconclusive call do not appear. Where a call stands in place of a potency, no number is given. Where a structure was tested more than once in an assay, its records may differ in their call. Active and inactive are the calls of the source. Calls follow the shape of the dose curve; as a rule, active = well fitted curve in the direction sought with a large enough effect in the repeat runs; inconclusive = weak or mixed curves; inactive = no such curve, though single readings can be large; an effect the other way counts as inactive or inconclusive.
# Legend:
# [1] = qHTS assay to identify small molecule agonists of the RXR signaling pathway - cell viability counter screen (AID 1159529); settings: RXR-alpha-bla HEK293T viability, CellTiter-Glo, 16 h; series mostly up to 76.8 µM; also: nearly all actives have a fitted effect of over 50% in size
# Outline: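 CellTiter-Glo luminescence gave viability in the wells also read for beta-lactamase. Cells (RXR-alpha-UAS-bla HEK 293T, 2% charcoal-stripped FBS medium) had 5 hr plating, then 16 hr compound exposure at 37 C; tetraoctyl ammonium bromide served as positive control.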
# [2] = qHTS assay to identify small molecule antagonists of the retinoic acid receptor (RAR) signaling pathway (AID 1159552; also: nearly all actives have a fitted effect of over 50% in size); settings: C3RL4 RARE luciferase reporter, retinol-stimulated, 6 h; series mostly up to 92.4 µM
# Outline: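 Luminescent RARE reporter read-out in C3RL4 cells: 6 hr co-treatment at 37 C of test compounds with retinol at 1 uM final. Cells plated overnight beforehand; luciferase reagent incubated 30 min at room temperature before reading.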
# [3] = qHTS assay to identify small molecule agonists of the retinoic acid receptor (RAR) signaling pathway (AID 1159553); settings: C3RL4 RARE luciferase reporter, agonist, 6 h; series mostly up to 73.3 µM
# Outline: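 Activation of retinol signaling was monitored via a RARE luciferase reporter in C3RL4 cells. After 6 hr compound treatment at 37 C, detection reagent was added for 30 min at room temperature before luminescence reading.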
# [4] = qHTS assay to identify small molecule antagonists of the retinoid acid receptor (RAR) signaling pathway - cell viability counter screen (AID 1159551); settings: C3RL4 cells viability, ATP luminescence (CellTiter-Glo), 6 h; series mostly up to 92.4 µM; also: nearly all actives have a fitted effect of over 35% in size
# Outline: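 Seed C3RL4 cells; next day add compound, then retinol to 1 uM final; incubate 6 h at 37 C; add CellTiter-Glo; read luminescence after 30 min at RT.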
# Potency is read from the fitted curve at half-maximal effect.
Compound,Potency [1],Potency [2],Potency [3],Potency [4]
Cc1cc(-c2ccc(N)c(C)c2)ccc1N,inactive,inactive,15.1 µM (active),
Nc1ccc(-c2ccc(N)cc2)cc1,inactive,inactive,inactive,inactive
O=C(O)CCl,inactive,inactive,inactive,
O=C(O)C(Cl)(Cl)Cl,inactive,inactive,inactive,
CCCCCCCCCCCCCCCCn1cc[n+](C)c1,,inactive and 27.6 µM (active) and 13.7 µM (active),inactive,inactive and 61.7 µM (active) and 43.4 µM (active)
CC[n+]1ccccc1,inactive,,inactive,inactive and 54 µM (active)
CCCC[n+]1ccc(C)cc1,inactive and 34.5 µM (active),,inactive,
Cc1cc(Cl)ccc1N,inactive,inactive,inactive,inactive
CCCCCCCCn1cc[n+](C)c1,inactive,inactive,inactive,inactive
CCNc1nc(Cl)nc(NCC)n1,inactive,inactive,inactive,
COP(=O)(OC)C(O)C(Cl)(Cl)Cl (stereo unspecified),inactive,inactive,inactive,
C1CCC(NC2CCCCC2)CC1,inactive,inactive,inactive,
O=[N+]([O-])c1ccccc1O,inactive,inactive,inactive,
CCn1cc[n+](C)c1C,inactive,inactive,inactive,inactive
CCCCCCCCCCCC(=O)O,inactive,inactive,inactive,
OCCOc1ccccc1,inactive,inactive,inactive,
